These results are taken from publication PMC8384837, “Expanding the binding specificity for RNA recognition by a PUF domain”.

Common to all, as to experiment: yeast three-hybrid, YBZ-1, SC-Leu-His + 0.5 mM 3-AT, 4 days
Settings in all cases: tags: N-Gal4 AD-HA kept; label: inside an RPR1-promoter hybrid RNA with tandem MS2 sites; ssRNA

Assay [1] has as its target PUM1 PUF domain R2-EWG (Homo sapiens, UniProt Q14671 828-1176, N899E;Y900W;Q903G). Summed up:
(§1)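 A centromeric plasmid in strain YBZ-1 co-expressed Pumilio-1 PUF domain libraries, randomized at the three base-contacting residues of each repeat, with matching RNA elements; the strain carries a LexA–MS2 coat fusion and a HIS3 reporter. After four days on SC-Leu (input) or SC-Leu-His + 0.5 mM 3-AT (selection), the repeat regions were PCR-amplified and Illumina-sequenced. The interaction score is the log change in variant frequency from input to selection, using log2 and a pseudocount of 1 where absent.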

Assay [2] addresses PUM1 PUF domain R5-VNR (Homo sapiens, UniProt Q14671 828-1176, C1007V;R1008N;Q1011R). The method in brief:
as §1

The target in assay [3] is PUM1 PUF domain R5-RLM (Homo sapiens, UniProt Q14671 828-1176, C1007R;R1008L;Q1011M). The method in brief:
as §1

For assay [4], the target named is PUM1 PUF domain R4-SPG (Homo sapiens, UniProt Q14671 828-1176, N971S;H972P;Q975G). Summed up:
as §1

The target in assay [5] is T1, PUM1 PUF domain R6-FRV (Homo sapiens, UniProt Q14671 828-1176, N1043F;Y1044R;Q1047V).
T1 sequence: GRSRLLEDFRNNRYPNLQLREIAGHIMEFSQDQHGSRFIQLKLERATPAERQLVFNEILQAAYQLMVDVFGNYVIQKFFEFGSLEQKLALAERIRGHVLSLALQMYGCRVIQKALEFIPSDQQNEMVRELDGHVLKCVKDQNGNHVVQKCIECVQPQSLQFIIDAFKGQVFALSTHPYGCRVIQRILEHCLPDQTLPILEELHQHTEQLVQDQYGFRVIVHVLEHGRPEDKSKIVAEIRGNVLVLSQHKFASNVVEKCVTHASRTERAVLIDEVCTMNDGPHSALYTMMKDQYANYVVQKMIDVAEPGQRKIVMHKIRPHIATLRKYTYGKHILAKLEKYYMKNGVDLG
Summed up: as §1

Assay [6] concerns the target PUM1 PUF domain R3-EWA (Homo sapiens, UniProt Q14671 828-1176, C935E;R936W;Q939A). The method in brief: as §1
For assay [7], the target named is PUM1 PUF domain R5-GQC (Homo sapiens, UniProt Q14671 828-1176, C1007G;R1008Q;Q1011C). The method in brief: as §1
In assay [8] the target is PUM1 PUF domain R4-RMI (Homo sapiens, UniProt Q14671 828-1176, N971R;H972M;Q975I). Summed up:
as §1

The target in assay [9] is PUM1 PUF domain R5-DRN (Homo sapiens, UniProt Q14671 828-1176, C1007D;Q1011N). Summed up: as §1
The target of assay [10] is PUM1 PUF domain R4-DFM (Homo sapiens, UniProt Q14671 828-1176, N971D;H972F;Q975M). The method in brief: as §1
In assay [11] the target is PUM1 PUF domain R1-GFE (Homo sapiens, UniProt Q14671 828-1176, S863G;R864F;Q867E). Summed up: as §1
Assay [12] concerns the target PUM1 PUF domain R1-KGT (Homo sapiens, UniProt Q14671 828-1176, S863K;R864G;Q867T). Summed up:
as §1

Sequence of PUM1 PUF domain R4-SPG (Q14671 828-1176 N971S/H972P/Q975G): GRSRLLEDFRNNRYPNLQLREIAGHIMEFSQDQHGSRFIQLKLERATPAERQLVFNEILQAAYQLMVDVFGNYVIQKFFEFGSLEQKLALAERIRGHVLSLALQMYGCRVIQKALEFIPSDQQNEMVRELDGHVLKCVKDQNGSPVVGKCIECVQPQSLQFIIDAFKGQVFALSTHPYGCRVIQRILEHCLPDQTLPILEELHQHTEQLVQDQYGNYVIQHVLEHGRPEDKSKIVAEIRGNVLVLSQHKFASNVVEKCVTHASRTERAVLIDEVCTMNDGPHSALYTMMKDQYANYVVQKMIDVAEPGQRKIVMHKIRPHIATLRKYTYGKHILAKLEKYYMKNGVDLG
Sequence of PUM1 PUF domain R3-EWA (Q14671 828-1176 C935E/R936W/Q939A): as the sequence (Q14671 828-1176 N971S/H972P/Q975G) above, with C108E, R109W, Q112A, S144N, P145H, G148Q counted along it

“GGCUAGAACUAGUGGAUCCCCCGGCGCCCGGCGGCUCGAGCCCGGGUAAGUGUAAAAAGUCUGCAUGCCGCCGGGCGCCAUGCCUGCAGGUCGACUCUAGAAAACAUG”: in [1], the binding signal was 8.11 log2 enrichment (interaction score).
Regarding “GGCUAGAACUAGUGGAUCCCCCGGCGCCCGGCGGCUCGAGCCCGGGUAAGUGUUAAUAGUCUGCAUGCCGCCGGGCGCCAUGCCUGCAGGUCGACUCUAGAAAACAUG”, the binding signal in assay [2] was 2.69 log2 enrichment (interaction score); in assay [3], 2.52 log2 enrichment (interaction score).
For “GGCUAGAACUAGUGGAUCCCCCGGCGCCCGGCGGCUCGAGCCCGGGUAAGUGUAAAUAGUCUGCAUGCCGCCGGGCGCCAUGCCUGCAGGUCGACUCUAGAAAACAUG”, the binding signal in assay [4] is 4.58 log2 enrichment (interaction score); in assay [5], 2.7 log2 enrichment (interaction score); in assay [6], 4.04 log2 enrichment (interaction score); in assay [7], 3.41 log2 enrichment (interaction score); in assay [8], 3.31 log2 enrichment (interaction score); in assay [9], 3.15 log2 enrichment (interaction score). Besides, the binding signal in [10] was 5.89 log2 enrichment (interaction score).
On to “GGCUAGAACUAGUGGAUCCCCCGGCGCCCGGCGGCUCGAGCCCGGGUAAGUGUACAUAGUCUGCAUGCCGCCGGGCGCCAUGCCUGCAGGUCGACUCUAGAAAACAUG”, for which the binding signal is 2.11 log2 enrichment (interaction score) in assay [4] and 5.35 log2 enrichment (interaction score) in assay [10].
For the sequence “GGCUAGAACUAGUGGAUCCCCCGGCGCCCGGCGGCUCGAGCCCGGGUAAGUGUCAAUAGUCUGCAUGCCGCCGGGCGCCAUGCCUGCAGGUCGACUCUAGAAAACAUG”, the binding signal in assay [9] is 1.45 log2 enrichment (interaction score); in [3], 1.79 log2 enrichment (interaction score).
Take “GGCUAGAACUAGUGGAUCCCCCGGCGCCCGGCGGCUCGAGCCCGGGUAAGUGUAAAUGGUCUGCAUGCCGCCGGGCGCCAUGCCUGCAGGUCGACUCUAGAAAACAUG”: the binding signal in assay [11] was 4.79 log2 enrichment (interaction score).
As for “GGCUAGAACUAGUGGAUCCCCCGGCGCCCGGCGGCUCGAGCCCGGGUAAGUGUAAAUCGUCUGCAUGCCGCCGGGCGCCAUGCCUGCAGGUCGACUCUAGAAAACAUG”, the binding signal in [12] was 4.83 log2 enrichment (interaction score).
Regarding “GGCUAGAACUAGUGGAUCCCCCGGCGCCCGGCGGCUCGAGCCCGGGUAAGUGUAAAGAGUCUGCAUGCCGCCGGGCGCCAUGCCUGCAGGUCGACUCUAGAAAACAUG”, the binding signal in assay [1] was 4.05 log2 enrichment (interaction score).
